Results with a measured potency or affinity are listed apart. Active and inactive are the calls of the source. The rule behind the calls is not given here.

The nature of the experiment: HeLa cell viability loss – 24 h, dry powder, cytotoxicity control, dose response (AID 651774). Particulars: CellTiter-Glo ATP luminescence; series mostly up to 35 µM; activity change, negative = cytotoxicity: at the top concentration. Background: ATP-based viability assays read luminescence as a measure of living cells.
In the case of `CC(C(=O)NC1CCCC1)c1ccc(-c2ccccc2)cc1` (centres undefined), the “activity change, negative = cytotoxicity” value is 6.08% (inactive).
For the molecule `O=C(O)Cc1ccc(-c2ccccc2)cc1`, the “activity change, negative = cytotoxicity” value is -10.5% (inactive).
As for `O=C(Cc1ccccc1C(F)(F)F)NC1CCCC1`, the “activity change, negative = cytotoxicity” value was 5.34% (inactive).
As to `CCN(Cc1ccc(N2CCCC2)cc1)c1nnnn1CC`, the “activity change, negative = cytotoxicity” value was -1.69% (inactive).
Consider `CCn1nnc(NCc2ccc(C(F)(F)F)cc2)n1`, for which the “activity change, negative = cytotoxicity” value was -1.34% (inactive).
Take `O=C(Cc1ccccc1Cl)NC1CCCC1`: the “activity change, negative = cytotoxicity” value was -2.88% (inactive).
On to `CCn1nnc(NCc2ccc(C(C)C)cc2)n1`, for which the “activity change, negative = cytotoxicity” value was -5.76% (inactive).
As to `O=C(Cc1ccc(-c2ccccc2)cc1)Nc1ccccc1`, the “activity change, negative = cytotoxicity” value is -4.47% (inactive).
In the case of `COc1ccccc1CC(=O)NC1CCCC1`, the “activity change, negative = cytotoxicity” value is -4.73% (inactive).
Take `Cc1ccc(CC(=O)NC2CCCC2)cc1`: the “activity change, negative = cytotoxicity” value is -14.5% (inactive).
On the same count and under the same terms, under `O=C(Cc1ccccc1)NC1CCCC1` stands 10.9% (inactive); under `CN(Cc1ccc(N2CCCC2)cc1)c1nnn(C)n1`, -15% (inactive).
`O=C(NC1CCCC1)Oc1ccc(-c2ccccc2)cc1`: the “activity change, negative = cytotoxicity” value was -2.37% (inactive).
`FC(F)(F)c1ccc(CNc2nn[nH]n2)cc1`: the “activity change, negative = cytotoxicity” value is 1.22% (inactive).
Consider `O=C(Cc1ccc(OC(F)(F)F)cc1)NC1CCCC1`, for which the “activity change, negative = cytotoxicity” value is 5.09% (inactive).
For the molecule `CC(C)c1ccc(CNc2nnn(C)n2)cc1`, the “activity change, negative = cytotoxicity” value is 2.58% (inactive).
Consider `O=C(Cc1ccccc1OC(F)(F)F)NC1CCCC1`, for which the “activity change, negative = cytotoxicity” value is -4.41% (inactive).
Regarding `CCn1nnnc1NCc1ccc(C(F)(F)F)cc1`, the “activity change, negative = cytotoxicity” value is -7.68% (inactive).
For `O=C(Cc1ccc(-c2cccnc2)cc1)NC1CCCC1`, the “activity change, negative = cytotoxicity” value was -4.99% (inactive).
Same read-out and setting: in the case of `O=C(Cc1ccc(-c2ccccc2)cc1)NCc1ccccc1` it was -5.28% (inactive); in that of `N#Cc1cccc(CC(=O)NC2CCCC2)c1`, -5.54% (inactive).
As to `CCC(C)NC(=O)Cc1ccc(-c2ccccc2)cc1` (centres undefined), the “activity change, negative = cytotoxicity” value is -13.7% (inactive).
On to `O=C(Cc1ccc(-c2ccccc2)cc1)N1CCCC1`, for which the “activity change, negative = cytotoxicity” value is 10.1% (inactive).
On to `O=C(Cc1ccccc1-c1ccccc1)NC1CCCC1`, for which the “activity change, negative = cytotoxicity” value was -7.46% (inactive).
Take `CCn1nnnc1NCc1ccc(N2CCCC2)cc1`: the molecule was called inactive.
As to `CC(C)(C)OC(=O)N1CCC(NC(=O)Cc2ccc(-c3ccccc3)cc2)CC1`, the “activity change, negative = cytotoxicity” value is 2.47% (inactive).
As to `CC(C)NC(=O)Cc1ccc(-c2ccccc2)cc1`, the “activity change, negative = cytotoxicity” value was -0.68% (inactive).
In the case of `COc1cccc(CC(=O)NC2CCCC2)c1`, the “activity change, negative = cytotoxicity” value was -2.49% (inactive).
As to `Cn1nnnc1NCc1ccc(N2CCCC2)cc1`, the “activity change, negative = cytotoxicity” value was -3.44% (inactive).

The values above are taken from PubChem BioAssay AID651774 (Broad Institute, 2012).
